Rows were chosen to be rich in hits. Some 6.7% of all compounds tested hit in one or more screens of this group.
Pf Dd2 inh: P. falciparum Dd2 growth inhibition. activity change, % at 10 µM. 94,000 tested, 2.3% active. SYBR Green, 72 h; hits give low values. AID 1159554; in the data active means activity change below about -80%; inconclusive means no clear call, values can overlap the other calls
T cruzi growth-1: blocks T. cruzi growth in NIH3T3 culture; T. cruzi beta-gal in NIH3T3, GalScreen luminescence, 90 h; inhibition, % at 8.34 µM; 77,000 tested, 5.9% active; AID 624255;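 active means mean inhibition above about 93%, with at least 55% of replicates each passing it, limit read from the data, passing the limit was not always enough; inconclusive means only one of those two conditions holds; inactive means neither condition holds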
C diff HTS: blocks growth of Clostridium difficile; growth activity, negative = inhibition, % at 16 µg/mL (by protocol); Clostridium difficile clinical isolate growth, OD600, 24 h; hits give low values; AID 1259249; 86,000 tested, 0.25% active;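 active means mean growth activity at or below -80% and every replicate also at or below -80%; inconclusive means mean at or below -80% but some replicate above -80%; inactive means mean growth activity above -80%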
T cruzi growth-2: blocks T. cruzi growth in NIH3T3 host cells; inhibition, % at 8.35 µM; T. cruzi beta-gal in NIH3T3, GalScreen luminescence, 90 h; 5,600 tested, 72% active; shares compounds with T cruzi growth-1; AID 651739;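 active means mean replicate inhibition above about 95% and at least 55% of replicates individually reaching it, limit read from the data; inconclusive means only one of the two criteria is met; inactive means neither criterion is met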
T cruzi growth-3: Trypanosoma cruzi proliferation inhibition; inhibition, % at 2.09 µM; shares compounds with T cruzi growth-1; 5,600 tested, 21% active; T. cruzi beta-gal in NIH3T3, GalScreen luminescence, 90 h; AID 651740;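 active means mean inhibition above about 95%, with at least 55% of replicates also reaching it, limit read from the data; inconclusive means meets just one of the two conditions; inactive means meets neither condition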
NIH3T3 tox: kills mouse NIH/3T3 fibroblasts; AID 651742; cytotoxicity (signal decrease), % at 8.35 µM; shares compounds with T cruzi growth-1; 5,600 tested, 14% active; NIH/3T3 viability, CellTiter-Glo ATP luminescence, 90 h;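 active means mean signal decrease across replicates above about 35% based on untreated-well scatter, with enough replicates individually passing, limit read from the data; inconclusive means no rule stated though some were filed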
3T3 cytotox 2: cytotoxicity in mouse NIH/3T3 fibroblasts. shares compounds with T cruzi growth-1. NIH/3T3 viability, CellTiter-Glo ATP luminescence, 90 h. inhibition, % at 24.9 µM. 5,600 tested, 56% active;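 active means mean loss of cell viability signal at or above a set limit, and enough replicates individually reaching it; inconclusive means meets only the mean limit or only the replicate share; inactive means meets neither condition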
Each line names hits and unclear results; the compound was inactive in the other large screens (follow-up assays come after a bar, where shown).

C[C@@H]1CCCCO[C@H](CN(C)S(=O)(=O)c2ccccc2)[C@H](C)CN([C@@H](C)CO)C(=O)c2cc(NS(=O)(=O)c3ccc(F)cc3)ccc2O1	none
CC(=O)N1[C@@H](CO)[C@@H](c2ccccc2)C12CN(C(=O)c1ccc3c(c1)OCO3)C2	none (no result: T cruzi growth-1)
C[C@@H]1CCCCO[C@@H](CN(C)CC2CC2)[C@H](C)CN([C@@H](C)CO)C(=O)c2cc(NC(=O)c3ccccc3)ccc2O1	none (no result: T cruzi growth-1)
Cc1ccc(S(=O)(=O)N[C@@H]2CC[C@@H](CCNC(=O)Cc3ccccn3)O[C@H]2CO)cc1	T cruzi growth-1 inconclusive | T cruzi growth-2 inactive | T cruzi growth-3 inactive | NIH3T3 tox inactive | 3T3 cytotox 2 inactive
CCN(C[C@H]1N[C@@H](CO)[C@@H]1c1ccc(C2=CCCC2)cc1)C(=O)c1ccncc1	T cruzi growth-1 105 | T cruzi growth-2 98 | T cruzi growth-3 inactive | NIH3T3 tox inactive | 3T3 cytotox 2 55
COc1ccc(CN(C)C[C@H]2OCCCC[C@H](C)Oc3ccc(NC(=O)Nc4ccc5c(c4)OCO5)cc3C(=O)N([C@@H](C)CO)C[C@@H]2C)cc1	T cruzi growth-1 106 (no result: C diff HTS) | T cruzi growth-2 101 | T cruzi growth-3 inactive | NIH3T3 tox inactive | 3T3 cytotox 2 104
C[C@@H]1CCCCO[C@@H](CN(C)C(=O)c2ccncc2)[C@H](C)CN([C@H](C)CO)C(=O)c2cc(NS(=O)(=O)c3ccc(Cl)cc3)ccc2O1	none (no result: C diff HTS)
N#C[C@H]1[C@H](c2ccc(C#CC3CC3)cc2)[C@H](CO)N1C(=O)Cc1ccccn1	T cruzi growth-1 105 | T cruzi growth-2 104 | T cruzi growth-3 inactive | NIH3T3 tox inactive | 3T3 cytotox 2 inactive
C[C@H](CO)N1C[C@H](C)[C@@H](CN(C)C(=O)c2ccccc2)Oc2cc(C#CC3CC3)ccc2S1(=O)=O	none
COc1ccc(S(=O)(=O)Nc2ccc3c(c2)C(=O)N([C@@H](C)CO)C[C@H](C)[C@H](CN(C)CC2CCCCC2)OCCCC[C@@H](C)O3)cc1	none
C[C@@H]1CN([C@H](C)CO)C(=O)c2cc(NC(=O)C3CCCCC3)ccc2O[C@@H](C)CCCCO[C@H]1CN(C)S(=O)(=O)c1ccc(Cl)cc1	Pf Dd2 inh -83, T cruzi growth-1 102 | T cruzi growth-2 106 | T cruzi growth-3 inactive | NIH3T3 tox inactive | 3T3 cytotox 2 70
COc1ccc(CN(C)C[C@@H]2OCCCC[C@H](C)Oc3ccc(NC(=O)Nc4ccc(OC)cc4)cc3C(=O)N([C@@H](C)CO)C[C@H]2C)cc1	none (no result: C diff HTS)
COc1ccc(S(=O)(=O)N(C)C[C@@H]2Oc3cc(-c4ccccc4OC)ccc3S(=O)(=O)N([C@@H](C)CO)C[C@@H]2C)cc1	T cruzi growth-1 126 | T cruzi growth-2 114 | T cruzi growth-3 100 | NIH3T3 tox 45 | 3T3 cytotox 2 inactive
COc1ccc(S(=O)(=O)N(C)C[C@@H]2Oc3cc(C4=CCCC4)ccc3S(=O)(=O)N([C@@H](C)CO)C[C@H]2C)cc1	none
COc1ccc(S(=O)(=O)Nc2ccc3c(c2)CC(=O)N([C@H](C)CO)C[C@@H](C)[C@H](CN(C)Cc2ccc(Cl)c(Cl)c2)O3)cc1	none
C[C@@H]1CN([C@H](C)CO)C(=O)c2ccccc2-c2ccccc2CO[C@@H]1CN(C)Cc1ccc(O)cc1	none (no result: C diff HTS)
C[C@@H]1CN([C@@H](C)CO)C(=O)c2c(c3ccccc3n2C)-c2ccccc2CO[C@@H]1CN(C)C(=O)CCN(C)C	none
CCC(=O)N1[C@@H]2Cn3c(ccc(-c4ccccc4F)c3=O)[C@H]1[C@@H](C(=O)NC1CCCC1)[C@@H]2CO	none
COc1ccc(CN(C)C[C@H]2OCCCC[C@H](C)Oc3ccc(NC(=O)c4ccncc4)cc3C(=O)N([C@@H](C)CO)C[C@H]2C)cc1	none
COc1ccc(S(=O)(=O)Nc2ccc3c(c2)C(=O)N([C@@H](C)CO)C[C@H](C)[C@@H](CN(C)S(=O)(=O)c2ccc(OC)cc2)OCCCC[C@@H](C)O3)cc1	T cruzi growth-1 inconclusive | T cruzi growth-2 111 | T cruzi growth-3 inactive | NIH3T3 tox inactive | 3T3 cytotox 2 inactive
CCCC#Cc1ccc2c(c1)O[C@@H](CN(C)S(=O)(=O)c1cccc(F)c1)[C@@H](C)CN([C@H](C)CO)S2(=O)=O	T cruzi growth-1 124 | T cruzi growth-2 104 | T cruzi growth-3 inactive | NIH3T3 tox inactive | 3T3 cytotox 2 inactive
Cc1ccc(S(=O)(=O)N(C)C[C@H]2OCCCC[C@@H](C)Oc3ccc(NS(=O)(=O)c4ccc(F)cc4)cc3C(=O)N([C@H](C)CO)C[C@H]2C)cc1	T cruzi growth-1 109 | T cruzi growth-2 103 | T cruzi growth-3 inconclusive | NIH3T3 tox inactive | 3T3 cytotox 2 inactive
C[C@H](NC(=O)[C@H]1[C@H](CO)[C@H]2Cn3c(ccc(-c4ccccc4F)c3=O)[C@@H]1N2C)c1ccccc1	none (no result: Pf Dd2 inh)
C[C@@H]1CCCCO[C@H](CN(C)S(=O)(=O)c2ccc(F)cc2)[C@H](C)CN([C@@H](C)CO)C(=O)c2cc(NC(=O)Nc3ccc(F)cc3)ccc2O1	T cruzi growth-1 inconclusive | T cruzi growth-2 100.2 | T cruzi growth-3 inactive | NIH3T3 tox inactive | 3T3 cytotox 2 inactive
C[C@@H]1CN([C@H](C)CO)C(=O)c2cc(C#Cc3ccccn3)cnc2O[C@@H]1CN(C)Cc1cncnc1	none
C[C@@H]1CCCCO[C@H](CN(C)C(=O)Nc2ccccc2)[C@@H](C)CN([C@H](C)CO)C(=O)c2cc(NC(=O)Cc3ccccc3)ccc2O1	none (no result: C diff HTS)
C[C@H]1CN([C@@H](C)CO)C(=O)c2cccc(NC(=O)NC3CCCCC3)c2O[C@@H]1CN(C)C(=O)NC1CCCCC1	none
Cn1cnc(S(=O)(=O)N2CCCCN3[C@@H](CO)[C@H](c4ccc(-c5ccccc5F)cc4)[C@@H]3C2)c1	none
C/C=C/c1ccc([C@H]2[C@@H](C#N)N(C(=O)Cc3ccccn3)[C@@H]2CO)cc1	T cruzi growth-1 102.8 | T cruzi growth-2 98.2 | T cruzi growth-3 inactive | NIH3T3 tox inactive | 3T3 cytotox 2 inconclusive
CC(C)c1cn(CC[C@@H]2CC[C@H](NC(=O)C3CCC3)[C@H](CO)O2)nn1	none (no result: T cruzi growth-1)
COc1cccc(S(=O)(=O)Nc2ccc3c(c2)OC[C@H](C)NC[C@H](C)[C@@H](OC)CN(C)C3=O)c1	none (no result: T cruzi growth-1)
N#C[C@H]1[C@@H](c2ccc(C#Cc3cccc(F)c3)cc2)[C@H](CO)N1C(=O)C1CCC1	T cruzi growth-1 100 | T cruzi growth-2 96 | T cruzi growth-3 105 | NIH3T3 tox inactive | 3T3 cytotox 2 103
C[C@@H]1CN([C@H](C)CO)S(=O)(=O)c2ccc(C#CCN(C)C)cc2O[C@@H]1CN(C)Cc1ccccn1	none
COc1cccc(C#Cc2ccc([C@@H]3[C@@H](C#N)N(C(=O)C4CCCC4)[C@H]3CO)cc2)c1	none (no result: T cruzi growth-1)
C[C@H](CO)N1C[C@H](C)[C@H](CN(C)Cc2ccc(C(F)(F)F)cc2)Oc2c(NC(=O)c3cnccn3)cccc2C1=O	none
C/C=C/c1ccc([C@@H]2[C@@H](CO)N(C(=O)C3CC3)C23CN(S(=O)(=O)CC)C3)cc1	none (no result: T cruzi growth-1)

Source: PubChem
